Screening results: PubChem, several laboratories
PLC-gamma1 inh = PLC-gamma1 (human) inhibition, primary screen; 0.84% of 370,000 active; P19174; purified PLC-gamma1, fluorogenic substrate, fluorescence; inhibition, % at 12.2 µM; in the data active means inhibition above about 9.5%
HIF activator = HIF pathway transcriptional activation. U2OS HRE-luciferase reporter, luminescence; normalized: DMSO 0%, desferrioxamine 100%. activation, % at 7.5 µM (by protocol). 0.32% of 300,000 active. AID 1910;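 active means mean activation of at least 10% of the iron chelator positive control signal, with at least half of replicates also reaching 10%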
CR mimetic SO = lowers age-related superoxide in aged yeast cells. S. cerevisiae aged cells, superoxide DHE fluorescence; active compounds read low. superoxide response (% of plate mean), % at 10 µM. 0.18% of 330,000 active;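 active means superoxide response under a set limit, about three screen SD below normal, cut at about 65% in these data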;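 further: yeast aged for seven days with compound at 30 °C before DHE staining; 100% = average MFI of all compound-treated wells on the plate with controls excluded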
HGIII-sPLA2 inh = Blocks human group III sPLA2 activity; Q9NZ20; QFRET BODIPY PC-A2 liposome hydrolysis, fluorescence; inhibition, % at 12.2 µM; 0.56% of 370,000 active;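 active means inhibition above mean plus 3 SD of compounds lying within the high and low control bounds, cut at about 19% in these data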;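 further: 0% = median of test compound wells and 100% = no enzyme DMSO wells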
PLCb3 inh = blocks human PLC-beta3 enzyme activity; AID 720704; inhibition, % at 12.2 µM; 0.18% of 370,000 active; Purified PLC-beta3, fluorogenic substrate, fluorescence; Q01970; in the data active means inhibition above about 11%;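 further: 0% = median of compound wells on plate and 100% = full blocker control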
AHR activator = human AHR activation; activation, % at 5 µM; AHR-responsive luciferase reporter cells, luminescence; 2.5% of 320,000 active; in the data active means activation above about 47%;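 further: 0% = vehicle wells and 100% = reference agonist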
sPLA2 confirm = human GIII-sPLA2 inhibition, confirmation; shares compounds with HGIII-sPLA2 inh; inhibition, % at 12.2 µM; recombinant hGIII-sPLA2, BODIPY PC-A2 QFRET fluorescence; 34% of 2,000 active;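 active means mean inhibition across triplicates above the hit cutoff set in the earlier primary screen, cut at about 19% in these data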;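 further: 0% = enzyme with DMSO and 100% = DMSO wells lacking enzyme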
535nm interf = optically interferes with 535nm fluorescence in sPLA2 counter-screen; shares compounds with HGIII-sPLA2 inh; BODIPY FL product fluorescence interference, QFRET; inhibition, % at 12.2 µM; 8.5% of 2,000 active; AID 743282;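 active means average inhibition above the solvent-only control mean plus 3 SD, cut at about 6% in these data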;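 further: 0% = DMSO with substrate plus product and 100% = DMSO with substrate alone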
535nm interf DR = interferes with 535nm fluorescence in dose response counter-screen | shares compounds with HGIII-sPLA2 inh | BODIPY FL product fluorescence interference, cell-free | IC50, µM | 240 tested, under 10 active | AID 743455;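 active means IC50 at or below 10 µM; inactive means IC50 above 10 µM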
Active calls of the source: *; nt = no result given; ! = a repeat was not active. Hits are enriched below; roughly 3.9% of the tested compounds scored in any of these assays.

SMILES	PLC-gamma1 inh	HIF activator	CR mimetic SO	HGIII-sPLA2 inh	PLCb3 inh	AHR activator	sPLA2 confirm	535nm interf	others
c1ccc(CNC2CCCCCCC2)cc1 (tested in a mixture with another compound)	0	nt	nt	0	3	nt	nt	nt
COc1ccccc1CCNC1CCCC(C)C1 (configuration not stated)	0	0	85	23*	2	10	0	-17
Cc1c(C=C2C(=O)N(C)C(=S)N(C)C2=O)c2ccccc2n1CC(=O)NCC1CCCO1 (configuration not stated)	-7	nt	77	5	-18	nt	nt	nt
CCC(C)N1C(=O)/C(=C\c2cc3c4c(c2)CCCN4CCC3)C(=O)NC1=S (configuration not stated)	-19	0	97	22*	-18	0	33*	5	535nm interf DR=>122
CCCOC(=O)c1ccc(-[n+]2c(-c3ccccc3)cc(-c3ccccc3)cc2-c2ccccc2)cc1	-9	0	96	26*	-16	-5	15	-44
C=CCN=C(SCC(=O)c1ccc(Cl)cc1)c1c(O)n(C)c(=O)n(C)c1=O	1	1	96	-10	-8	2	nt	nt
Nc1cncc(C(=O)O)c1	-2	0	96	21*!	-7	0	-2	-8
CN(C)c1ccc(/C=C/[N+](=O)[O-])cc1	-7	3	103	23*	-4	-2	12	2
NNCc1ccccc1	1	nt	nt	20*!	-3	nt	-1	-4
N#Cc1cn(C2OC(CO)C(O)C2O)c2ncnc(N)c12 (configuration not stated)	-4	nt	nt	-3	6	nt	nt	nt
COc1ccc(-c2n(-c3ccccn3)c3ccccc3[n+]2-c2ccccn2)cc1	-20	0	nt	13	-40	nt	nt	nt
O=C(O)C1C2CC3CC(C2)CC1(n1ncc(N2CCC4(CC2)OCCO4)c(Cl)c1=O)C3 (configuration not stated)	6	-1	103	-2	0	-1	nt	nt
COc1cc(OC)c2c(c1)O[C@@H](c1ccc(OC)c(OC)c1)[C@H](O)C2	-1	-26	89	-2	0	15	nt	nt
O=C1CCCN1C(=O)c1cncc(Br)c1	1	1	109	0	0	0	nt	nt
COc1cc(CC(C)N)c(OC)cc1I (configuration not stated)	-1	0	93	24*!	3	0	6	-12
COc1cccc(CC(=O)N(C)C2CCCN(Cc3ccccc3F)C2)c1 (configuration not stated)	-49	-16	90	-1	0	0	nt	nt
